Assay results taken from PubChem BioAssay (NCATS).
Records with an inconclusive call do not appear. Calls of active or inactive are those of the source. Calls come from the whole dose curve; as a rule, active = well fitted inhibition curve with a large enough effect; inconclusive = small, poorly fitted or top-dose-only effect; inactive = flat fitted curve, though single readings scatter.

Assays:
Assay in all cases: qHTS profiling for inhibitors of Plasmodium falciparum proliferation (AID 504749); note: nearly all actives have a fitted effect of over 60% in size
Settings in all cases: P. falciparum in erythrocytes, SYBR Green DNA, 72 h; series mostly up to 28.7 µM
CP260 = system: CP260
Method in brief: (§1)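 Each compound contacts P. falciparum-infected red blood cells for 72 h at 37 C; lysis buffer (Tris, EDTA, saponin, Triton X, SYBR Green I) is added and fluorescence measured next morning; values normalized to controls.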

CP262 = system: CP262
Method in brief: as §1

CP265 = system: CP265
Method in brief: as §1

CP268 = system: CP268
Method in brief: as §1

CP269 = system: CP269
Method in brief: as §1

CP286 = system: CP286
Method in brief: as §1

CP291 = system: CP291
Method in brief: as §1

CP297 = system: CP297
Method in brief: as §1

CP305 = system: CP305
Method in brief: as §1

CP315 = system: CP315
Method in brief: as §1

CP325 = system: CP325
Method in brief: as §1

CP329 = system: CP329
Method in brief: as §1

CP335 = system: CP335
Method in brief: as §1

DFO2036 = system: DFO2036
Method in brief: as §1

DIV14 = system: DIV14
Method in brief: as §1

DIV17 = system: DIV17
Method in brief: as §1

DIV30 = system: DIV30
Method in brief: as §1

Dd2 = system: Dd2
Method in brief: as §1

ECU = system: ECU
Method in brief: as §1

FAB9 = system: FAB9
Method in brief: as §1

GB4 = system: GB4
Method in brief: as §1

HB3 = system: HB3
Method in brief: as §1

ICS = system: ICS
Method in brief: as §1

JCK = system: JCK
Method in brief: as §1

N140 = system: N140
Method in brief: as §1

P94_40 = system: P94_40
Method in brief: as §1

PAD = system: PAD
Method in brief: as §1

PC15 = system: PC15
Method in brief: as §1

PC26 = system: PC26
Method in brief: as §1

PC49 = system: PC49
Method in brief: as §1

SC27B = system: SC27B
Method in brief: as §1

TAB109 = system: TAB109
Method in brief: as §1

TAB113 = system: TAB113
Method in brief: as §1

TAB165 = system: TAB165
Method in brief: as §1

W2 = system: W2
Method in brief: as §1

Measured: Potency
Potency is the fitted concentration of half-maximal effect.

CCOC(=O)c1cncn1[C@@H](C)c1ccccc1
active: W2 1810 nM
inactive: all other assays above
